Screening results: PubChem BioAssay, several laboratories
SUMO Mot1 rescue: SUMOylation pathway inhibition by Mot1-301 growth rescue. AID 2716. 320,000 compounds, 1% hits. S. cerevisiae Mot1-301 growth rescue, ATP luminescence, 38.5C; percent above DMSO median, 100 means doubled. growth rescue, % at 18.8 µM;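 active = every valid replicate shows activation above 250% relative to neutral control wells; inactive = the rest, any valid replicate at or below 250%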
sPLA2-III inh: Blocks human group III sPLA2 activity. Q9NZ20. QFRET BODIPY PC-A2 liposome hydrolysis, fluorescence. inhibition, % at 12.2 µM. 370,000 compounds, 0.56% hits. AID 743126;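 active = inhibition above mean plus 3 SD of compounds lying within the high and low control bounds, cut at about 19% in these data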
Target sequence (Q9NZ20 whole entry, looked up): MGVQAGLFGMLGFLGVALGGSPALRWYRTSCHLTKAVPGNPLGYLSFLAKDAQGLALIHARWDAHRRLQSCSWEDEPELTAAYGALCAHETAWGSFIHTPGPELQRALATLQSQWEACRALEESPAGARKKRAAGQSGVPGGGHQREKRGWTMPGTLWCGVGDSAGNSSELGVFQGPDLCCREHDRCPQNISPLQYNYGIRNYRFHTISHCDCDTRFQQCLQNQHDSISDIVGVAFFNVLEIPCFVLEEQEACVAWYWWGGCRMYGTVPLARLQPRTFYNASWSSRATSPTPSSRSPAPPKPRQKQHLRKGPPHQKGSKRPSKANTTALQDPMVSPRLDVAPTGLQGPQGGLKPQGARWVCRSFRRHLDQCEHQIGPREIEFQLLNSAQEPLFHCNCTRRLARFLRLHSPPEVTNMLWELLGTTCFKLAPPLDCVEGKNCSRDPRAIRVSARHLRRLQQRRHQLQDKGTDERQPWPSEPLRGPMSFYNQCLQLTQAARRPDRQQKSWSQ
Efflux pump inh: inhibitors of Candida antifungal efflux pumps expressed in yeast; S. cerevisiae Candida pump triplex, Nile Red efflux; inhibition, % at 10 µM; 330,000 compounds, 0.44% hits; AID 485275;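 active = plate passing quality check with inhibition over a set limit, or well fluorescence over plate mean plus 4 SD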;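 also: Nile Red retained in pooled yeast measured as flow cytometry median fluorescence; higher means more Nile Red kept so more efflux inhibition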
SKN-1 inh: blocks SKN-1 activity in C. elegans; 360,000 compounds, 0.49% hits; C. elegans VP596 Pgst-4::GFP/RFP ratio, acrylamide-induced, 24 h; AID 624304; inhibition, % at 21.8 µM;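 active = interference check ratio from 0.5 to 1.5 plus GFP to RFP signal ratio inhibition reaching or exceeding a fixed threshold, cut at about 30% in these data, passing the limit was not always enough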
Large screens that a line does not name were inactive; ! = a repeat was not active. Only some compounds are listed: those with a hit (about 2.2% of all), similar ones and a draw of the others.

Cc1sc2ncnc(N3CCC(C(=O)Nc4ccc(C#N)c(Cl)c4)CC3)c2c1C	none
COC(=O)[C@@H]1N=C(c2ccc(OC)cc2)O[C@]12C(=O)N(Cc1ccc(OC)cc1)c1ccccc12	none (no result: SUMO Mot1 rescue, Efflux pump inh)
N#CC1c2ccccc2-n2nncc2CN1S(=O)(=O)c1cc(Cl)cc(Cl)c1 (configuration not stated)	none (no result: SUMO Mot1 rescue, Efflux pump inh)
CCN(CC)c1ccc(/C=C2\C(=O)NC(=S)N(C)C2=O)o1	none
COC(=O)C1(N(C)c2ccccc2)CCN(Cc2ccccc2)CC1	none (no result: SUMO Mot1 rescue, Efflux pump inh, SKN-1 inh)
CCN(CC)c1ccc(C=C2C(=O)N(C)C(=S)N(C)C2=O)o1	SKN-1 inh 38.1
O=c1[nH]c(=S)n(-c2ccccc2)c(O)c1/C=N/N1CCCCC1c1cccnc1 (configuration not stated)	SKN-1 inh 41.2
CCC1(C)OC(c2ccccc2)=C/C(=C/C=C2C(=O)NC(=O)NC2=O)O1 (configuration not stated)	SKN-1 inh 47.8 (no result: SUMO Mot1 rescue, Efflux pump inh)
CC(C)(C)C(=O)O[C@H]1CC[C@@]2(C)C(=CC(=O)C3C2CC[C@]2(C)C(=O)[C@H](O)CC32)C1 (some centres not stated)	none
CC(=O)N(C1=NCCCS1)c1ccc(F)cc1	SKN-1 inh 39.3
CC(=O)OC1C(=O)OCC23CCC4(C)OC4C2OC2CC(OC(=O)C=CC=CC(=O)OCCC1C)C3(C)C21CO1 (configuration not stated)	SKN-1 inh 42.4 (no result: SUMO Mot1 rescue, Efflux pump inh)
CCCCCCn1c(N)c(C(=O)NCCN2CCOCC2)c2nc3ccccc3nc21	none
COc1cccc(NP2(=O)OCC(C)([N+](=O)[O-])CO2)c1 (configuration not stated)	none (no result: SUMO Mot1 rescue, Efflux pump inh)
Fc1cccc(F)c1-c1nc(-c2ccc(Cl)cc2)no1	SKN-1 inh 57.4
CCN(CC)c1ccc(/C=C2/C(=O)NC(=O)N(Cc3ccco3)C2=O)cc1	none
C[N+](C)(C)CC1CCCC(C[N+](C)(C)C)C1=O (configuration not stated)	none (no result: SUMO Mot1 rescue, Efflux pump inh)
CC1N=C(c2ccccc2Cl)c2cc(Br)ccc2NC1=O (configuration not stated)	none
CCCCCn1c(N)c(C(=O)NCCN2CCOCC2)c2nc3ccccc3nc21	SKN-1 inh 34.0
COc1ccc(OCC(=O)N2CCN(Cc3ccc(SC)cc3)CC2)cc1	SUMO Mot1 rescue 262.0
CC(C)OS(C)(=O)=O	none
Oc1ccccc1-[n+]1c(-c2ccccc2)cc(-c2ccccc2)c(O)c1-c1ccccc1	SUMO Mot1 rescue 366.2
ClC1C(Cl)C(Cl)C(Cl)C(Cl)C1Cl (configuration not stated)	SUMO Mot1 rescue 331.0!
O=C1Nc2ccc(Br)cc2C(c2ccccc2Cl)=NC1O (configuration not stated)	SUMO Mot1 rescue 574.0
O=c1[nH]c(=O)n(-c2ccccc2)c(O)c1/C=C1/C(c2ccccc2)=Nc2ccccc21	SKN-1 inh 35.6
CCN1C(=O)/C(=C/c2ccc(N(CC)CC)cc2OC)C(=O)NC1=S	SKN-1 inh 44.8
COC(=O)C12OCC34C(CC5C(C)=C(O)C(=O)CC5(C)C3C(O)C1O)OC(=O)C(OC(=O)/C=C(\C)C(C)C)C24 (configuration not stated)	SKN-1 inh 56.5 (no result: SUMO Mot1 rescue, Efflux pump inh)
Cc1ccc(/C=C2\C(=O)NC(=S)N(c3ccc(F)cc3)C2=O)s1	SKN-1 inh 35.7
CCCc1nc2ccccc2c(=O)n1-c1ccc(OC)cc1	SKN-1 inh 36.6
CC(=O)C1C(N2CC2)CC2C3CC=C4CC(O)CCC4(C)C3CCC21C (configuration not stated)	none (no result: SUMO Mot1 rescue, Efflux pump inh)
CN1OC[C@@H]2CN3C4(C[C@@H]21)c1ccccc1C3(c1ccccc1)c1ccccc14	none (no result: SUMO Mot1 rescue, Efflux pump inh, SKN-1 inh)
O=[N+]([O-])c1ccc(N2CCCC2)c2ccncc12	SKN-1 inh 35.4 (no result: SUMO Mot1 rescue)
CCCC12CN3CCN(CC(C3)/C1=N\NC(=O)c1ccncc1)C2	none
CN1C2CCC1CC(OC(=O)c1cccc(O)c1)C2 (configuration not stated)	none (no result: SUMO Mot1 rescue, Efflux pump inh)
CSc1ccc(C(=O)C2CCCN(Cc3cnc(SC)nc3)C2)cc1 (configuration not stated)	SUMO Mot1 rescue 305.3
Clc1ccc([C@H]2CC3CCC2N3)cn1 (some centres not stated)	none (no result: SUMO Mot1 rescue, Efflux pump inh, SKN-1 inh)
O=C1NC(=S)NC(=O)C1=Cc1ccc2c(c1)CCN2CCCCl	SKN-1 inh 38.0 (no result: sPLA2-III inh)
CC(Cc1ccccc1)N1C(=O)c2ccccc2C1=O (configuration not stated)	none
CCn1c(O)c(C(=O)CC2NCCc3ccccc32)c(=O)n(CC)c1=S (configuration not stated)	SKN-1 inh 51.3 (no result: sPLA2-III inh)
ClCCN(CCCl)c1ccc(C=Cc2ccncn2)cc1	SKN-1 inh 54.0 (no result: SUMO Mot1 rescue, Efflux pump inh)
CCN(CC)c1ccc(/C=C2\C(=O)NC(=O)N(CC3CCCO3)C2=O)cc1 (configuration not stated)	SKN-1 inh 41.9
CN(C)c1ccc(/C=C2/C(=O)NC(=O)N(Cc3ccco3)C2=O)cc1	SUMO Mot1 rescue 382.6
C[C@](N)(CCP(=O)(O)O)C(=O)O	SKN-1 inh 48.6
CC[n+]1c(/C=C/N(C)c2ccccc2)sc2ccc(Cl)cc21	none
O=C1NC(=O)N(Cc2ccc(F)cc2)C(=O)/C1=C\c1ccc(N2CCCC2)cc1	SKN-1 inh 38.9
CCCCN1C(=O)NC(=O)C2(Cc3cc(C)ccc3N(C)C2)C1=O (configuration not stated)	SKN-1 inh 41.0
O=C(O)c1cc[c]([Hg][Cl])cc1	SKN-1 inh 45.2 (no result: sPLA2-III inh)
Cc1ccc(N2C(=O)NC(=O)C3(Cc4ccccc4N4CCCC43)C2=O)cc1 (configuration not stated)	SKN-1 inh 58.7
c1ccc(P(c2ccccn2)c2ccccn2)cc1	none
O=C(CN1CCOCC1)c1cccc2ccccc12	SKN-1 inh 38.1
CC(C)C(O)(C(=O)OCC1=CCN2CCC(O)C12)C(C)O (configuration not stated)	none (no result: SUMO Mot1 rescue, Efflux pump inh)
CC[n+]1c(-c2ccccc2)c2cc(N)ccc2c2ccc(N)cc21	none (no result: SUMO Mot1 rescue, Efflux pump inh)
CCCc1nc2ccccc2c(=O)n1-c1cccc(OC)c1	none
CN1C(=O)[C@@]23C[C@]4(c5c[nH]c6ccccc56)c5ccccc5N(S(=O)(=O)c5ccccc5)[C@@H]4N2C(=O)[C@@H]1SS3	none (no result: SUMO Mot1 rescue, Efflux pump inh, SKN-1 inh)
N#Cc1ccc2nc(-c3ccc(CN4CCC(n5c(=O)[nH]c6cc(Cl)ccc65)CC4)cc3)c(-c3ccccc3)nc2c1	none (no result: SUMO Mot1 rescue, Efflux pump inh, SKN-1 inh)
O=C(N/N=C/c1c(O)n(Cc2ccc(F)cc2)c(=O)[nH]c1=O)c1ccccc1O	none
O=C(NC1CCCCC1)N1Cc2cc(N3CCOCC3)ccc2-n2nncc2C1	none (no result: SUMO Mot1 rescue, Efflux pump inh)
N#Cc1ccc(NC(=S)N2Cc3ccc(Br)cc3-n3nncc3C2)cc1	none (no result: SUMO Mot1 rescue, Efflux pump inh, SKN-1 inh)
COc1ccc(-c2ccc3c(c2)CNCc2cnnn2-3)cc1	none (no result: SUMO Mot1 rescue, Efflux pump inh)
C[CH2][Hg][S]c1ccccc1C(=O)O	SUMO Mot1 rescue 355.3, Efflux pump inh 3.0, SKN-1 inh 37.5
CN1C2CNC(=O)CC1C1CCC2C1 (configuration not stated)	none (no result: SUMO Mot1 rescue, Efflux pump inh)
